Shown are actives, neighbours in structure and some others; about 2.3% of the full set was active somewhere.
pPAFAH FP inh – inhibitors of human plasma PAF acetylhydrolase (pPAFAH) | Q13093 | recombinant pPAFAH, FP-rhodamine probe fluorescence polarization | inhibition, % at 3.39 µM | 330,000 compounds, 1.5% hits | AID 463082;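 active means inhibition above the mean inhibition across the screen plus 3 SD, cut at about 25% in these data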;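 further: inhibitors block binding of the rhodamine activity-based probe so polarization drops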
Fam108B inh – Fam108B inhibition, counter-screen for RBBP9 inhibitors; recombinant Fam108B, FP-Rh probe fluorescence polarization; inhibition, % at 9.51 µM; 300,000 compounds, 0.33% hits; AID 1947;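 active means inhibition above the screen mean inhibition plus 3 SD, computed separately per campaign, cut at about 18% in these data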;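 further: inhibitors lower polarization as less probe binds the enzyme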
PAD4 FP inh – inhibitors of human PAD4. Q9UM07. recombinant PAD4, RCA probe fluorescence polarization. inhibition, % at 6.36 µM. 330,000 compounds, 0.41% hits. AID 485272;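 active means percent inhibition above a cutoff equal to the mean of all tested compounds plus 3 SD, cut at about 15% in these data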
GSTO1 counter – counter-screen for RBBP9 inhibitors: inhibitors of human GSTO1; P78417; recombinant GSTO1, activity-based probe fluorescence polarization; inhibition, % at 5.96 µM; 300,000 compounds, 1.1% hits;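 active means inhibition above the campaign mean inhibition plus 3 SD, cut at about 35% in these data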
Target sequence (P78417 whole entry, looked up): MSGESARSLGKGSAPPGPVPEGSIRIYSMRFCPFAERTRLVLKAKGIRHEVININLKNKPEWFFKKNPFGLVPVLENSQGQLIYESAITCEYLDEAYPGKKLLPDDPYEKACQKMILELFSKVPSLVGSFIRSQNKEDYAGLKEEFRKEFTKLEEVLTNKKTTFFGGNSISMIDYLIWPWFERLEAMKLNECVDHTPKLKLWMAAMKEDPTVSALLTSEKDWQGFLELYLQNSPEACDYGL
PME-1 primary – blocks human protein phosphatase methylesterase 1; Q9Y570; recombinant PME-1, FP-Rh probe fluorescence polarization; inhibition, % at 5.9 µM; 320,000 compounds, 0.53% hits; AID 2130;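 active means inhibition above the campaign mean of all compounds plus 3 SD, cut at about 26% in these data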;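 further: competitive labeling of PME-1 active site by serine hydrolase directed probe; inhibitors block probe labeling so polarization falls and inhibition rises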
Target sequence (Q9Y570 whole entry, looked up): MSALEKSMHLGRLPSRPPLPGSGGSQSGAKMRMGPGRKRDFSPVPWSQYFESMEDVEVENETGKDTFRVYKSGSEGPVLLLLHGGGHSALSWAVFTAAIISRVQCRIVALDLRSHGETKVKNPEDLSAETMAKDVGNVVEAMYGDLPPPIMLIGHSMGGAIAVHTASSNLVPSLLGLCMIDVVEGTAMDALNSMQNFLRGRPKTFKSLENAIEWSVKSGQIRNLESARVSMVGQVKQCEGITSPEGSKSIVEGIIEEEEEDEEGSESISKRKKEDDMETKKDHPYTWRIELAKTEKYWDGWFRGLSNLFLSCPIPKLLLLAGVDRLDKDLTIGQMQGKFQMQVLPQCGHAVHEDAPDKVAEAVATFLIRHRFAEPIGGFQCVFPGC
A number is an active result; - = inactive; . = not tested or not shown.

SMILES | pPAFAH FP inh | Fam108B inh | PAD4 FP inh | GSTO1 counter | PME-1 primary
O=C(CCC(=O)N1CCN(Cc2ccc(F)cc2)CC1)Nc1nnc(C(F)(F)F)s1 | - | - | - | - | -
O=C(COC(=O)CCC1CCCC1)Nc1ccc(F)cc1 | 32 | . | - | . | -
Cc1ccc(S(=O)(=O)N2CCOCC2)cc1NC(=O)COc1ccccc1Cc1ccccc1 | 26 | . | - | . | .
Cc1cc(C(=O)COC(=O)C(C)NC(N)=O)c(C)n1Cc1ccco1 (centres undefined) | - | - | - | - | -
O=C(OCc1cc(=O)n2c(n1)sc1ccccc12)c1ccc(O)cc1 | - | - | - | - | -
Cc1ccccc1Nc1c([N+](=O)[O-])cncc1[N+](=O)[O-] | - | - | - | - | -
CCOc1ccc(CNC(=O)c2ccccc2NC(=O)C2=CSCCO2)cc1 | - | - | - | - | -
CCN(CC)c1ccc(/C=C2\C(=O)c3ccc(C(=O)O)cc3C2=O)cc1 | 28 | - | - | - | -
Cc1ccc(C)c(SCC(=O)OCC(=O)Nc2ccc(S(=O)(=O)N3CCOCC3)cc2)c1 | 26 | - | - | - | -
CC1CCN(C(=O)COC(=O)Cc2ccc(Br)cc2)CC1 | 29 | - | - | - | -
Nc1c(C(=O)Nc2ccccc2)sc2nc(-c3ccco3)ccc12 | - | - | - | - | 56
CCc1cccc2c(C(=O)CN3C(=O)NC4(CCc5ccccc54)C3=O)c[nH]c12 (centres undefined) | - | - | - | - | -
CC(=O)C1=C(C)Nc2ncnn2C1c1ccc(Br)cc1 (centres undefined) | - | - | - | - | -
Cc1c(Cl)cccc1NC(=O)CSCc1cc(=O)[nH][nH]1 | 25 | - | - | - | -
O=C(O)c1ccc(NC(=O)C(c2ccccc2)c2ccccc2)cc1 | - | - | - | - | -
CC(C)CNC(=O)COC(=O)c1ccc2c(c1)C(=O)N(Cc1ccco1)C2=O | 27 | - | - | - | -
S=c1[nH]nc(-c2cc(-c3ccco3)[nH]n2)n1-c1ccccc1Cl | 29 | - | - | - | -
Cc1ccccc1N=C(NO)c1nonc1N | - | - | - | - | -
CC(C)(C)C1CCc2c(sc(NC(=O)C3CC=CCC3C(=O)O)c2C#N)C1 (centres undefined) | 31 | - | - | - | -
COc1c2ccccc2c(OC)c2ccccc12 | - | - | - | - | -
Cc1ccc(S(=O)(=O)N2CCN(C(=O)Cn3c(=O)cnc4ccccc43)CC2)cc1 | - | . | - | . | 37
CN(C)c1ccc(C(=O)OCC(=O)Nc2cccc(S(=O)(=O)N3CCCC3)c2)cc1 | 27 | . | - | . | .
O=C(O)c1ccc(N/N=C/c2ccc(OC(=O)c3ccccc3Cl)cc2)cc1 | 27 | - | - | - | -
c1ccc(CSc2nc3ccccc3[nH]2)cc1 | - | - | - | - | -
CCCCNC(=O)c1sc(=S)n(-c2ccccc2OC)c1N | - | - | - | - | -
SMILES | pPAFAH FP inh | Fam108B inh | PAD4 FP inh | GSTO1 counter | PME-1 primary
CCCCN1C(=O)N(CCc2ccc(F)cc2)S(=O)(=O)c2cc(C(F)(F)F)ccc21 | - | . | - | . | .
Cc1cc(-c2ccccc2)nc(N/N=C/c2ccc(O)cc2O)n1 | - | - | - | - | 40
Cc1ccccc1Cc1c(C)nc2c(C(=O)NCc3ccco3)cnn2c1C | 27 | - | - | - | -
O=C(NCCN1CCCCC1)c1ccc(Oc2cc(Cl)cc(Cl)c2)o1 | - | - | - | - | -
Cc1ccc(NC(=O)C2CCCN2C(=O)OC(C)(C)C)cc1C (centres undefined) | - | - | - | - | -
O=C(NCc1nnc2c(C(F)(F)F)cc(Cl)cn12)c1cccs1 | - | - | - | - | -
Oc1ccc(/C=N/Nc2cc(N3CCOCC3)nc(N3CCOCC3)n2)cc1O | - | - | - | 54 | -
O=C1Nc2ccc(C(F)(F)F)cc2N2CCCC12 (centres undefined) | - | - | - | 38 | -
CN(N)c1nc(-c2ccccc2)cc(-c2ccccc2)n1 | - | - | - | - | -
O=C(CSc1nc2ccccc2c(=O)[nH]1)c1ccc(O)c(O)c1 | 33 | - | - | - | -
COc1cccc(-c2coc3c(C)c4oc(=O)c(CCC(=O)O)c(C)c4cc23)c1 | 25 | - | - | - | -
CCOc1cc(C)c(S(=O)(=O)NC2CC(C)(C)NC(C)(C)C2)cc1C | - | - | - | 37 | -
Cc1ccc(-c2c(C(=O)N(C)Cc3ccccc3)oc(=O)c3ccccc23)cc1 | - | - | - | - | -
ClCc1nnc(-c2ccccc2)o1 | - | - | - | 102 | -
CCc1sc(C(=O)Nc2ccc3c(c2)OCO3)cc1C | 25 | . | - | . | .
O=C(COC(=O)c1ccc([N+](=O)[O-])s1)NCc1ccccc1 | - | - | - | 42 | -
CN(C)S(=O)(=O)c1ccc(C(=O)NNc2nc(-c3ccccc3)c3cc(Br)ccc3n2)cc1 | 30 | - | - | - | -
CC(C)=CCc1cc(-c2oc3cc(O)cc(O)c3c(=O)c2O)ccc1O | 34 | - | - | - | 34
Cc1ccc(C(=O)NC(=O)CSc2nncn2C)cc1 | - | - | - | - | -
COc1ccccc1NC(=O)c1ccc(NC(=O)COC(=O)c2ccc(O)cc2)cc1 | 26 | . | - | . | -
COc1cc(CC(=O)O)ccc1O | 34 | - | - | - | -
NC(=O)CC(NC(=O)c1ccc(Br)cc1)c1ccc(N2CCCCCC2)c([N+](=O)[O-])c1 (centres undefined) | - | - | - | - | -
CCn1c(C)c(C(C)=O)c(NCc2ccccc2)nc1=S | 26 | - | - | - | -
COc1cc(OC)cc(C(=O)n2cnnc2N)c1 | - | - | - | - | -
Cc1[nH]n(-c2ccccc2)c(=O)c1C(c1ccccc1C(=O)O)c1c(C)[nH]n(-c2ccccc2)c1=O | - | - | - | - | -
SMILES | pPAFAH FP inh | Fam108B inh | PAD4 FP inh | GSTO1 counter | PME-1 primary
CCCC(C)NC(=O)COC(=O)c1ccc2c(c1)C(=O)N(Cc1ccco1)C2=O (centres undefined) | 25 | - | - | - | -
O=C(Nc1ccccc1N1CCOCC1)C1CCN(S(=O)(=O)c2ccccc2F)CC1 | - | - | - | - | -
COCCN(C(=O)c1csnn1)C(C(=O)NC1CCCCC1)c1ccccc1 (centres undefined) | - | - | - | - | -
CC(C)=NOCC(=O)Nn1c(COc2c(C)cccc2C)nc2ccccc2c1=O | - | - | - | - | -
CCCCC(O)(CCCC)C(=O)NN(C(=O)c1cccnc1Cl)c1ccccc1 | - | - | - | - | -
N#CC1=C(N)Oc2n[nH]c(-c3ccccc3)c2C1c1cccnc1 (centres undefined) | - | - | - | - | -
